# PubChem BioAssay AID588795 (National Center for Advancing Translational Sciences (NCATS), 2011)
# Hit rate of the full screen: of about 390,000 compounds, about 1,400 (0.36%) were called active. Where a call stands in place of a potency, no number is given. Inconclusive results (about 2%) are left out. The call rests on the fitted dose curve; in most records, active means well fitted inhibition curve with a large enough effect; inconclusive means small, poorly fitted or top-dose-only effect; inactive means no such curve, though single readings can be large or run the other way. For the sample, actives were picked, then their nearest neighbours and some compounds at random.
# Molecular target: Flap endonuclease 1 (Homo sapiens) (UniProt P39748)
# Sequence (P39748 whole entry, looked up): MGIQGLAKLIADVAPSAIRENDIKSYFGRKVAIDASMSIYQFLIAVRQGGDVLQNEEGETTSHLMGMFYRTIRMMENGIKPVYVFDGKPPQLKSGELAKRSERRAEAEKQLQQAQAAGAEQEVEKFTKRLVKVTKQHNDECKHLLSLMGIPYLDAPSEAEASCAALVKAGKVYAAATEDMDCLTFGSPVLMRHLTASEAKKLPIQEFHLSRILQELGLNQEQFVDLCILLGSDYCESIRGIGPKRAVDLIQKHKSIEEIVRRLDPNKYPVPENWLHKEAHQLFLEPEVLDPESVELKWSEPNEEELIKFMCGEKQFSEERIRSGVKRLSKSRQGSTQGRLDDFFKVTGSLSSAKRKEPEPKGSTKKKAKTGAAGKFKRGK
# Assay: qHTS Assay for the Inhibitors of Human Flap endonuclease 1 (FEN1). Further: nearly all actives have a fitted effect of over 65% in size.
# Settings: Recombinant FEN1 flap cleavage, fluorescence, 15 min; series mostly up to 114 µM
# Description: The major human flap endonuclease FEN1 is an efficient structure-specific enzyme that recognizes and cleaves a 5'-unannealed DNA flap. It belongs to the RAD2 family nucleases, which are involved in DNA metabolism and are highly conserved in prokaryotes and eukaryotes. FEN1 is a key enzyme in DNA replication, repair and maintenance of genomic stability. 5'-flap removal by FEN1 is critical for Okazaki fragment processing during lagging strand DNA synthesis, long-patch base excision repair (LP BER), and regulating or facilitating recombination events. […] Deletion of the yeast FEN1 gene, i.e. rad27, results in an increased frequency of short DNA (3-32 bp) repeats, micro- and mini-satellite formation, trinucleotide repeat expansion, spontaneous recombination events, and a severe growth defect in association with cell cycle arrest in late S/G2 phase. […] Cells from fen1-/- blastocysts show increased apoptotic cell death after ionizing radiation treatment, and chicken cells lacking the fen1 gene are hypersensitive to DNA alkylating agents, e.g. methylmethane sulfonate (MMS) and N-methyl-N'-nitro-N-nitrosoguanidine (MNNG), as well as hydrogen peroxide.
# NIH Chemical Genomics Center [NCGC]
# NIH Molecular Libraries Probe Centers Network [MLPCN]
# Assay Submitter (PI): David Wilson, National Institute of Aging
# Three uL of reagents (buffer in column 3 and 4 as negative control and 10 nM FEN1 in columns 1, 2, and 5-48) were dispensed into 1,536-well black solid-bottomed plate. Compounds (23 nL) were transferred via Kalypsys pin tool equipped with 1536-pin array (10 nL slotted pins, V&P Scientific, San Diego, CA). The plates were then incubated for 15 min at room temperature, and 1 uL substrate (50 nM final concentration) were added to start the reaction read twice at 0 min read and 15 min on ViewLux reader. Throughout the screen, reagent bottle and all liquid lines were chilled and made light-tight to minimize reagent degradation. All screening operations were performed on a fully integrated robotic system (Kalypsys, San Diego, CA) containing one RX-130 and two RX-90 anthropomorphic robotic arms (Staubli, Duncan, SC). Library plates were screened starting from the lowest and proceeding to the highest concentration, and a "double-dipping" step of the highest concentration was required to access higher concentrations of compounds. Vehicle-only plates, with DMSO being pin-transferred to the entire column 5-48 compound area, were inserted uniformly at the beginning and the end of each library in order to monitor for and record any shifts in the background, which can be affected by reagent dispensers or loss in enzyme activity overtime. Screening data was corrected, normalized, and concentration-effect relationships were derived by using publicly-available curve fitting algorithms developed in-house (http://ncgc.nih.gov/pub/openhts). A four parameter Hill equation was fitted to the concentration-response data by minimizing the residual error between the modeled and observed responses.
# Potency means the concentration at half of the fitted maximal effect.
row,Structure (SMILES),Potency
1,O=C(O)c1cc[c]([Sb](=[O])([OH])[OH])cc1[N+](=O)[O-],1.41 µM (active)
2,C[C@]12CCC3C(CC[C@H]4[C@H](O)[C@H](O)CC[C@]34C)C1CCC2=O (stereo not given in full),inactive
3,CCOC(=O)CC(SP1(=S)OCC2(CCCCO2)C(C2CCCCO2)O1)C(=O)OCC (stereo not given),inactive
4,COc1cc([C@@H]2c3cc4c(cc3[C@H](OC(C)=O)[C@H]3COC(=O)[C@H]23)OCO4)cc(OC)c1OC,inactive
5,Cc1cc(C)c2c(c1)NP(=S)(c1ccccc1)N2 (stereo not given),inactive
6,COC1C(O)C(C)OC(OC2CCC3(C=O)C(CCC4C3CCC3(C)C(C5=CC(=O)OC5)CCC43O)C2)C1O (stereo not given),inactive
7,CC12CCC(O)CC1CCC1C2CCC2(C)C(C(=O)CC(O)C(F)(F)F)CCC12 (stereo not given),inactive
8,CCC(=O)OC(Cc1ccccc1)(c1ccccc1)C(C)CN(C)C (stereo not given),inactive
9,c1ccc2c(c1)[I+]c1ccccc1-2,50.1 µM (active)
10,O=C(O)/C=C/c1ccc2c(c1)OCO2,inactive
11,O=C(c1ccccc1[N+](=O)[O-])N1CCC2(CC1)OCCO2,inactive
12,O=P1(Oc2ccccc2)CC(O)C(O)C(COCc2ccccc2)O1 (stereo not given),inactive
13,CC(=O)OC1C2(CC3N4C(=O)C5(CO)SSC4(CC31O)C(=O)N5C)OC(C)C(C)(C)C2=O (stereo not given),inactive
14,COc1cccc(N2C(=O)NC(=O)/C(=C\c3ccc([N+](=O)[O-])s3)C2=O)c1,39.8 µM (active)
15,COc1ccc(CN2C(=O)NC(=O)/C(=C\c3ccc(OC)c(OC)c3OC)C2=O)cc1,inactive
16,CC1C(=O)OC2CCN3CC=C(COC(=O)C(C)(O)C1(C)O)C23 (stereo not given),inactive
17,N#Cc1c(Cl)c(Cl)c(Cl)c(C#N)c1Cl,inactive
18,CO[C@H]1[C@@H](O)[C@@H](C)O[C@H](O[C@H]2[C@H](Oc3cccc4c(O)c5c(=O)oc6ccc(C)c7c(=O)oc(c34)c5c67)O[C@H](C)[C@H](O)[C@@H]2O)[C@@H]1O,10 µM (active)
19,COc1ccc2c(c1)NP(=S)(c1ccccc1)N2 (stereo not given),inactive
20,CCC(C)(O)C(=O)OC1C(=O)OC2CC3C(C)=CC(=O)C(O)C3(C)C3C4(O)OCC23C1C(C)C4O (stereo not given),inactive
